# Measured values published in PubChem BioAssay (NCI).
# This is part of a sample that, as a whole, favours compounds with a hit. Of some 79,000 tested, about 15% had one in any assay. A number with no mark means an inactive call. Activity calls are given as the source filed them. Cut-off read from the data, not from the text of the source: active = growth inhibition above about 70%; inactive = the rest.
# How the values were obtained:
# [1] = NCI Yeast Anticancer Drug Screen. Data for the rad52 strain (AID 147);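 note: 0% = growth of vehicle-treated control cultures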; details: S. cerevisiae rad52 mutant growth inhibition, stronger effect = higher value
# Outline: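 DNA repair-defective yeast; compound exposure; growth scored against vehicle controls.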
# [2] = NCI Yeast Anticancer Drug Screen. Data for the wt1 strain (AID 149);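 note: 0% = growth of vehicle-treated wt1 cultures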; details: S. cerevisiae wt1 strain (SPY 50644) growth inhibition, stronger effect = higher value
# Outline: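 Measured: growth of wt1 yeast under compound versus vehicle treatment, reported as inhibition.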
# [3] = NCI Yeast Anticancer Drug Screen. Data for the rad50EPP+ strain (AID 151);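 note: 0% = growth of vehicle-treated control cultures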; details: S. cerevisiae rad50 mutant strain, stronger effect = higher value
# Outline: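 rad50EPP+ yeast treated with test compounds. Readout: growth vs vehicle control.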
# [4] = NCI Yeast Anticancer Drug Screen. Data for the mgt1 strain (AID 153); details: S. cerevisiae mgt1 mutant growth inhibition, stronger effect = higher value
# Outline: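 Growth inhibition relative to vehicle controls was scored for the mgt1 yeast strain after compound exposure.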
# [5] = NCI Yeast Anticancer Drug Screen. Data for the rad50 strain (AID 155);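 note: 0% = growth of vehicle-only cultures of the same strain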; details: S. cerevisiae rad50 strain growth inhibition, stronger effect = higher value
# Outline: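 Growth of the mutant yeast was measured after compound exposure and referenced to vehicle-treated cultures.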
# [6] = NCI Yeast Anticancer Drug Screen. Data for the mec2-1 strain (AID 157); details: S. cerevisiae mec2-1 strain, stronger effect = higher value
# Outline: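 Growth inhibition is read against vehicle-treated controls after compound exposure of the mec2-1 yeast strain, which is defective in DNA damage repair or cell cycle control.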
# [7] = NCI Yeast Anticancer Drug Screen. Data for the rad14 strain (AID 159);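 note: 0% = growth of vehicle-treated control cultures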; details: S. cerevisiae rad14 strain growth inhibition, stronger effect = higher value
# Outline: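 Here, inhibition of yeast growth was measured after compound exposure, using a strain with a genetic defect in DNA damage repair and vehicle-treated cultures as the reference.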
# [8] = NCI Yeast Anticancer Drug Screen. Data for the sgs1 mgt1 strain (AID 161);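 note: 0% = growth of cultures given vehicle only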; details: S. cerevisiae sgs1 mgt1 strain, stronger effect = higher value
# Outline: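 This yeast growth screen uses a strain with defined DNA-repair lesions; compound-treated growth is compared with vehicle-treated growth.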
# [9] = NCI Yeast Anticancer Drug Screen. Data for the CLN2oe strain (AID 163);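 note: 0% = growth of vehicle-only control cultures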; details: S. cerevisiae CLN2oe strain, stronger effect = higher value
# Outline: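 Compound-treated yeast; growth vs vehicle ctrl = % inhibition. Genetically altered strain (cell-cycle control).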
# [10] = NCI Yeast Anticancer Drug Screen. Data for the cln2 rad14 strain (AID 165);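 note: 0% = growth equal to vehicle treated cultures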; details: S. cerevisiae cln2 rad14 strain, stronger effect = higher value
# Outline: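 Growth inhibition, relative to vehicle-treated controls, is the read-out. The test organism is a yeast strain with defined genetic alterations, cln2 rad14.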
# [11] = NCI Yeast Anticancer Drug Screen. Data for the bub3 strain (AID 167); details: S. cerevisiae bub3 mutant strain, stronger effect = higher value
# Outline: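 Whole-cell yeast assay. The mutant strain was incubated with compounds, and growth inhibition was determined by comparison with vehicle-treated cells.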
# [12] = NCI Yeast Anticancer Drug Screen. Data for the wt2 strain (AID 169);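 note: 0% = growth of vehicle-treated yeast cultures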; details: S. cerevisiae wt2 strain growth inhibition, stronger effect = higher value
# Outline: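 Compound exposure of yeast; growth compared with vehicle controls; inhibition reported.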
# [13] = NCI Yeast Anticancer Drug Screen. Data for the sgs1 strain (AID 173);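 note: 0% = growth of vehicle-only control cultures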; details: S. cerevisiae sgs1 mutant, stronger effect = higher value
# Outline: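 Compounds applied to genetically altered yeast; growth compared with vehicle-treated cultures to give % inhibition.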
# [14] = NCI Yeast Anticancer Drug Screen. Data for the mlh1 rad18 strain (AID 175); details: S. cerevisiae mlh1 rad18 strain growth inhibition, stronger effect = higher value
# Outline: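 Cells of a genetically altered yeast strain, deficient in DNA damage repair, were treated with compound. Their growth was then compared with that of vehicle-treated cultures to give inhibition.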
# [15] = NCI Yeast Anticancer Drug Screen. Data for the rad18 strain (AID 177); details: S. cerevisiae rad18 mutant growth inhibition, stronger effect = higher value
# Outline: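 Compounds are applied to a repair-deficient yeast strain, and growth is compared with that of vehicle-treated cultures to give percent inhibition.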
# [16] = NCI Yeast Anticancer Drug Screen. Data for the mlh1 strain (AID 171);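 note: 0% = growth of vehicle-treated control cultures of the same strain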; details: S. cerevisiae mlh1 strain growth inhibition, stronger effect = higher value
# Outline: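 Compounds are applied to a genetically altered yeast strain, and its growth is compared with that of vehicle-treated cultures to give percent inhibition.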
# [17] = at 5.0 µM (retest, dose inferred, filed as 0.5)
# [18] = at 50.0 µM (retest, dose inferred, filed as 5.0)
compound,measurement,setting,value
CC[n+]1oc(C(=O)c2ccc(Cl)cc2)c(-c2ccccc2)c1-c1ccccc1.[Cl][Fe]([Cl])([Cl])[Cl],growth inhibition,[1]; at 1.2 µM,4%
same,growth inhibition,[1]; at 3.7 µM,15%
same,growth inhibition,[1]; at 11.0 µM,32%
same,growth inhibition,[1]; at 33.0 µM,57%
same,growth inhibition,[1]; at 100.0 µM,75% (active)
same,growth inhibition,[2]; at 1.2 µM,1%
same,growth inhibition,[2]; at 3.7 µM,-1%
same,growth inhibition,[2]; at 11.0 µM,4%
same,growth inhibition,[2]; at 33.0 µM,20%
same,growth inhibition,[2]; at 100.0 µM,54%
same,growth inhibition,[3]; at 1.2 µM,16%
same,growth inhibition,[3]; at 3.7 µM,37%
same,growth inhibition,[3]; at 11.0 µM,75% (active)
same,growth inhibition,[3]; at 33.0 µM,93% (active)
same,growth inhibition,[3]; at 100.0 µM,99% (active)
same,growth inhibition,[4]; at 1.2 µM,-2%
same,growth inhibition,[4]; at 3.7 µM,-3%
same,growth inhibition,[4]; at 11.0 µM,-3%
same,growth inhibition,[4]; at 33.0 µM,-1%
same,growth inhibition,[4]; at 100.0 µM,48%
same,growth inhibition,[5]; at 1.2 µM,5%
same,growth inhibition,[5]; at 3.7 µM,8%
same,growth inhibition,[5]; [17],36%
same,growth inhibition,[5]; at 11.0 µM,41%
same,growth inhibition,[5]; at 33.0 µM,62%
same,growth inhibition,[5]; [18],72% (active)
same,growth inhibition,[5]; at 50.0 µM,82% (active)
same,growth inhibition,[5]; at 100.0 µM,77% (active)
same,growth inhibition,[6]; at 1.2 µM,3%
same,growth inhibition,[6]; at 3.7 µM,1%
same,growth inhibition,[6]; [17],22%
same,growth inhibition,[6]; at 11.0 µM,11%
same,growth inhibition,[6]; at 33.0 µM,26%
same,growth inhibition,[6]; [18],57%
same,growth inhibition,[6]; at 50.0 µM,80% (active)
same,growth inhibition,[6]; at 100.0 µM,69%
same,growth inhibition,[7]; at 1.2 µM,2%
same,growth inhibition,[7]; at 3.7 µM,6%
same,growth inhibition,[7]; at 11.0 µM,12%
same,growth inhibition,[7]; at 33.0 µM,28%
same,growth inhibition,[7]; at 100.0 µM,57%
same,growth inhibition,[8]; [17],34%
same,growth inhibition,[8]; [18],79% (active)
same,growth inhibition,[8]; at 50.0 µM,89.3% (active)
same,growth inhibition,[9]; at 1.2 µM,0%
same,growth inhibition,[9]; at 3.7 µM,2%
same,growth inhibition,[9]; at 11.0 µM,7%
same,growth inhibition,[9]; at 33.0 µM,23%
same,growth inhibition,[9]; at 100.0 µM,56%
same,growth inhibition,[10]; [17],17%
same,growth inhibition,[10]; [18],57%
same,growth inhibition,[10]; at 50.0 µM,68.2%
same,growth inhibition,[11]; at 1.2 µM,-5%
same,growth inhibition,[11]; at 3.7 µM,-1%
same,growth inhibition,[11]; [17],13%
same,growth inhibition,[11]; at 11.0 µM,8%
same,growth inhibition,[11]; at 33.0 µM,25%
same,growth inhibition,[11]; [18],70% (active)
same,growth inhibition,[11]; at 50.0 µM,67.5%
same,growth inhibition,[11]; at 100.0 µM,65%
same,growth inhibition,[12]; at 1.2 µM,0%
same,growth inhibition,[12]; at 3.7 µM,-2%
same,growth inhibition,[12]; at 11.0 µM,-3%
same,growth inhibition,[12]; at 33.0 µM,13%
same,growth inhibition,[12]; at 100.0 µM,59%
same,growth inhibition,[13]; at 1.2 µM,0%
same,growth inhibition,[13]; at 3.7 µM,-1%
same,growth inhibition,[13]; at 11.0 µM,18%
same,growth inhibition,[13]; at 33.0 µM,59%
same,growth inhibition,[13]; at 100.0 µM,87% (active)
same,growth inhibition,[14]; [17],27%
same,growth inhibition,[14]; [18],78% (active)
same,growth inhibition,[14]; at 50.0 µM,94.2% (active)
same,growth inhibition,[15]; at 1.2 µM,4%
same,growth inhibition,[15]; at 3.7 µM,7%
same,growth inhibition,[15]; at 11.0 µM,24%
same,growth inhibition,[15]; at 33.0 µM,49%
same,growth inhibition,[15]; at 100.0 µM,79% (active)
C(=Nc1ccc(-c2cc(-c3ccccc3)nc3ccc4ccccc4c23)cc1)c1ccccc1,growth inhibition,[1]; at 1.2 µM,34%
same,growth inhibition,[1]; at 3.7 µM,40%
same,growth inhibition,[1]; at 11.0 µM,37%
same,growth inhibition,[1]; at 33.0 µM,53%
same,growth inhibition,[1]; at 100.0 µM,76% (active)
same,growth inhibition,[2]; at 1.2 µM,26%
same,growth inhibition,[2]; at 3.7 µM,24%
same,growth inhibition,[2]; at 11.0 µM,9%
same,growth inhibition,[2]; at 33.0 µM,31%
same,growth inhibition,[2]; at 100.0 µM,57%
same,growth inhibition,[3]; at 1.2 µM,16%
same,growth inhibition,[3]; at 3.7 µM,7%
same,growth inhibition,[3]; at 11.0 µM,15%
same,growth inhibition,[3]; at 33.0 µM,10%
same,growth inhibition,[3]; at 100.0 µM,6%
same,growth inhibition,[4]; at 1.2 µM,21%
same,growth inhibition,[4]; at 3.7 µM,11%
same,growth inhibition,[4]; at 11.0 µM,12%
same,growth inhibition,[4]; at 33.0 µM,10%
same,growth inhibition,[4]; at 100.0 µM,47%
same,growth inhibition,[5]; at 1.2 µM,23%
same,growth inhibition,[5]; at 3.7 µM,24%
same,growth inhibition,[5]; [17],20%
same,growth inhibition,[5]; at 11.0 µM,42%
same,growth inhibition,[5]; at 33.0 µM,52%
same,growth inhibition,[5]; [18],54%
same,growth inhibition,[5]; at 50.0 µM,50.2%
same,growth inhibition,[5]; at 100.0 µM,68%
same,growth inhibition,[6]; at 1.2 µM,11%
same,growth inhibition,[6]; at 3.7 µM,5%
same,growth inhibition,[6]; [17],17%
same,growth inhibition,[6]; at 11.0 µM,16%
same,growth inhibition,[6]; at 33.0 µM,14%
same,growth inhibition,[6]; [18],72% (active)
same,growth inhibition,[6]; at 50.0 µM,33%
same,growth inhibition,[6]; at 100.0 µM,31%
same,growth inhibition,[7]; at 1.2 µM,24%
same,growth inhibition,[7]; at 3.7 µM,20%
same,growth inhibition,[7]; at 11.0 µM,21%
same,growth inhibition,[7]; at 33.0 µM,38%
same,growth inhibition,[7]; at 100.0 µM,34%
same,growth inhibition,[8]; [17],11%
same,growth inhibition,[8]; [18],92% (active)
same,growth inhibition,[8]; at 50.0 µM,55.2%
same,growth inhibition,[9]; at 1.2 µM,29%
same,growth inhibition,[9]; at 3.7 µM,24%
same,growth inhibition,[9]; at 11.0 µM,34%
same,growth inhibition,[9]; at 33.0 µM,38%
same,growth inhibition,[9]; at 100.0 µM,37%
same,growth inhibition,[10]; [17],25%
same,growth inhibition,[10]; [18],75% (active)
same,growth inhibition,[10]; at 50.0 µM,14.7%
same,growth inhibition,[11]; at 1.2 µM,-9%
same,growth inhibition,[11]; at 3.7 µM,-13%
same,growth inhibition,[11]; [17],12%
same,growth inhibition,[11]; at 11.0 µM,-5%
same,growth inhibition,[11]; at 33.0 µM,14%
same,growth inhibition,[11]; [18],89% (active)
same,growth inhibition,[11]; at 50.0 µM,50.8%
same,growth inhibition,[11]; at 100.0 µM,31%
same,growth inhibition,[16]; at 1.2 µM,8%
same,growth inhibition,[16]; at 3.7 µM,17%
same,growth inhibition,[16]; at 11.0 µM,9%
same,growth inhibition,[16]; at 33.0 µM,-8%
same,growth inhibition,[16]; at 100.0 µM,9%
same,growth inhibition,[13]; at 1.2 µM,28%
same,growth inhibition,[13]; at 3.7 µM,18%
same,growth inhibition,[13]; at 11.0 µM,25%
same,growth inhibition,[13]; at 33.0 µM,36%
same,growth inhibition,[13]; at 100.0 µM,64%
same,growth inhibition,[14]; [17],20%
same,growth inhibition,[14]; [18],85% (active)
same,growth inhibition,[14]; at 50.0 µM,57.6%
same,growth inhibition,[15]; at 1.2 µM,30%
same,growth inhibition,[15]; at 3.7 µM,32%
same,growth inhibition,[15]; at 11.0 µM,44%
same,growth inhibition,[15]; at 33.0 µM,68%
same,growth inhibition,[15]; at 100.0 µM,73% (active)
